Shiga inhibitor = blocks Shiga toxin action in Vero cells; Vero cells, Shiga toxin protein synthesis inhibition reporter; inhibition, % at 38.7 µM; hit rate 9.2% among 290,000; AID 2315; in the data active means inhibition mostly above about 28%, no sharp cut-off; inactive means mostly below about 43%; further: 0% is about no effect
SARS PLpro yeast = SARS-CoV PLP inhibition in yeast; S. cerevisiae expressing SARS-CoV PLpro, growth rescue; Potency, µM (doses to about 32.9 µM), inactives show at the top dose activity, positive = growth rescue, hits mostly activators; hit rate 0.19% among 330,000; AID 485353; calls by dose curve; further: potency means the concentration at half of the fitted maximal effect; 0% is about no effect; nearly all actives have a fitted effect of over 55% in size
AmpC inh detg = inhibitors of E. coli AmpC beta-lactamase with detergent; P00811; AmpC hydrolysis of nitrocefin, absorbance 480 nm, 0.01% Triton; Potency, µM (doses to about 114 µM), without a hit: top-dose activity change, negative = inhibition, hits mostly inhibitors; hit rate 0.041% among 370,000; AID 485294;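 further: potency means the concentration at half of the fitted maximal effect; 0% = no-compound wells and -100% = no-enzyme wells; nearly all actives have a fitted effect of over 25% in size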
Target sequence (P00811 whole entry, looked up): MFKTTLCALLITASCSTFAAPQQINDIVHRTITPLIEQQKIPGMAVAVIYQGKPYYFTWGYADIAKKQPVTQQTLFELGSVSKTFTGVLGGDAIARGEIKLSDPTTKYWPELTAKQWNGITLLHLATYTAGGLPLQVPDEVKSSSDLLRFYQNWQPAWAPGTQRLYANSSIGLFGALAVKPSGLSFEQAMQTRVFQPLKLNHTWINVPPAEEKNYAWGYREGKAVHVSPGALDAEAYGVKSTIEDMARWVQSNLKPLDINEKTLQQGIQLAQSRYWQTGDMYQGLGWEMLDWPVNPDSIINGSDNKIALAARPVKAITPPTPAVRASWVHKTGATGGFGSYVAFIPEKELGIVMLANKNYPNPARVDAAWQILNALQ
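20 mM phosphate pH 7.0 + 0.01% (detergent screen) or 0.0001% Triton X-100; 5.3 nM AmpC reagent; cpd preinc 15 min RT; nitrocefin (800 uM stock) to start; A480 q20 s × 4 min; Activity was normalised to no-enzyme and no-compound control wells.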
AMA1 RON2 block = inhibitors of Plasmodium falciparum AMA1-RON2 interaction | Potency, µM (top dose mostly 58.2 µM), for inactives: top-dose activity change, negative = inhibition, hits mostly inhibitors | hit rate 0.2% among 360,000 | AlphaScreen AMA1-biotinylated RON2 peptide binding | AID 720542;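 further: potency means the concentration at half of the fitted maximal effect; 0% = vehicle wells and -100% = peptide control; nearly all actives have a fitted effect of over 45% in size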
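AMA1 (3D7) with his tag at 25 nM final met compounds first, then biotinylated RON2 peptide at 25 nM; detection used donor plus acceptor beads, 10 µg/mL apiece, read by AlphaScreen after 30 min at room temperature.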
CHX counter = counter-screen hit for Shiga toxin inhibitors, cycloheximide | cell reporter, cycloheximide protein synthesis inhibition counterscreen | max response, % | hit rate 12% among 300,000 | AID 2314; in the data active means max response mostly above about 13%, no sharp cut-off; inactive means mostly below about 14%; further: read at 38.3 µM for the half of the compounds with a filed dose; 0% is about no effect
AmpC inh no detg = blocks E. coli AmpC beta-lactamase in detergent-free assay; hit rate 0.52% among 330,000; AmpC nitrocefin hydrolysis, absorbance 480 nm, 0.0001% Triton; P00811; Potency, µM (titrated, usually from 57.1 µM), inactives show at the top dose activity change, negative = inhibition, most hits filed as inhibitors;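 further: potency means the concentration at half of the fitted maximal effect; plate controls were no compound for no effect and no enzyme for full effect; nearly all actives have a fitted effect of over 20% in size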
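20 mM phosphate pH 7.0 + 0.01% (detergent screen) or 0.0001% Triton X-100; 5.3 nM AmpC reagent; cpd preinc 15 min RT; nitrocefin (800 uM stock) to start; A480 q20 s × 4 min; Activity was normalised to no-enzyme and no-compound control wells.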
* hit, by the source's call; ? = inconclusive; nt = no result shown; + = active, no number; [ ] = another dose, or the depositor's remark. The sample as a whole holds a higher share of hits than the screen did. Unless noted, the call rests on the fitted dose curve; in most records, active means well fitted curve in the direction sought with a large enough effect; inconclusive means small, poorly fitted or top-dose-only effect, or another doubt; inactive means no such curve, though single readings can be large; an effect the other way counts as inactive or inconclusive.

SMILES | Shiga inhibitor | SARS PLpro yeast | AmpC inh detg | AMA1 RON2 block | CHX counter | AmpC inh no detg
CC(C)(C)n1ncc2c(=O)n(CC(=O)c3ccc(Cl)cc3)cnc21 | 84.1* | -2.7% | 1.3% | 8.5% | 78.4* | -18.3%
COc1cccc(C(=O)Cn2c(=N)n(C)c3ccccc32)c1 | 29.9 | 7.5% | -11.4% | -10.4% | 30.6* | 57.2%
O=S(=O)(NC1CCCC1)c1cccc(-c2nnc(-c3ccccc3)o2)c1 | 7.4 | 1.1% | -4.7% | 21.9% | 30.5* | -34.7%
COC(=O)c1c(C)nn(-c2ccc(OC(F)(F)F)cc2)c1-c1snnc1C | -10.0 | 0.2% | 4.7% | -18.0% | 1.7 | 54.0%
CC(=O)NC(=S)Nc1ccc(NC(=O)c2cccnc2Cl)cc1 | 46.5 | -1.5% | 7.3% | -4.8% | 25.2* | -13.1%
Cc1ccc(C(=O)NC(C)CCc2ccccc2)cc1[N+](=O)[O-] (centres undefined) | 10.5 | -13.2% | 3.7% | -23.8% | 4.7 | -24.8%
O=C(Nc1cccc(NC(=O)c2cccs2)c1)c1ccc([N+](=O)[O-])o1 | 18.4 | 0.1% | -0.6% | 6.2% | 13.5* | -42.5%
CC(NC(=O)CCSCCC(=O)NC(C)c1ccccc1)c1ccccc1 (centres undefined) | 2.3 | -5.1% | -2.9% | 11.7% | -2.6 | -14.4%
Nc1cc([N+](=O)[O-])cc2oc(-c3ccccc3)cc12 | 53.5* | -1.3% | -5.5% | ? | 53.0* | -47.8%
CC(C)(C)NC(=O)CCCSc1nc2ccccc2s1 | 72.1* | -0.8% | -9.2% | ? | 46.7* | 5.1%
Cc1ccc(NC(=O)CCNS(=O)(=O)c2ccc3c(c2)CCC(=O)N3)cc1F | 6.8 | 0.0% | 3.8% | 0.0% | -1.1 | -13.8%
Fc1ccc(NC(=S)NCc2ccccn2)cc1 | 46.3* | 3.3% | 0.6% | 4.9% | 16.3* | -13.1%
CC(C)(C)c1cc(C(=O)NNc2ccc(OC(F)(F)F)cc2)n(Cc2ccccc2)n1 | 3.3 | -1.1% | -5.3% | -15.9% | 3.3 | -30.4%
c1ccc(-c2cn(C[C@H]3CC[C@@H]([C@@H]4CC[C@H](Cn5cc(-c6ccccn6)nn5)O4)O3)nn2)nc1 | 11.0 | 25.4% | 1.2% | 1µM* | 3.6 | 27.6%
C/C(=N\NC(=O)c1c(Br)c(C)nn1C)c1cccc(NC(=O)c2ccccc2C)c1 | 60.4 | 1.2% | -14.9% | 22.5% | -3.1 | 54.3%
COc1ccc(/C=C/C(=O)N2CCCc3ccccc32)c(OC)c1 | 46.6 | -61.6% | 1.7% | -15.3% | 14.0* | 1.2%
COc1ccc(OC2C(=O)N(Cc3ccc4c(c3)OCO4)C2c2cccs2)cc1 (centres undefined) | -20.8 | -3.1% | 0.5% | -9.6% | -2.6 | -23.7%
Cc1ccc(CN2CC(C(=O)N3CCN(S(=O)(=O)c4cc(C)ccc4C)CC3)CC2=O)cc1 (centres undefined) | nt | 2.4% | 0.0% | -5.7% | nt | 216.8%
CCn1c(N)c(C(=O)N2CCOCC2)sc1=S | -24.3 | -1.4% | 0.5% | -3.5% | -3.5 | -17.0%
O=C(Nc1ccccc1C(F)(F)F)N1CCCCCC1 | 34.7* | 12.8% | -0.7% | 10.8% | 9.6* | 0.5%
CC1=CN2C(=N)/C(=C/c3ccc([N+](=O)[O-])o3)C(=O)N=C2S1 | 18.3 | -95.5% | 0.2% | 0.0% | 13.1 | -37.2%
CCN(CC)C(=O)COc1ccc(-c2ccccc2)cc1 | 51.6 | 1.5% | -2.7% | 7.8% | 30.7* | 37.3%
NC(N)=Nc1nc(C2COc3ccccc3O2)cs1 (centres undefined) | 75.0* | -2.3% | -7.9% | 4.0% | 37.2* | -49.7%
Cc1ccc(-c2cc(C(=O)N3CCCC3)no2)cc1 | + | -10.0% | ? | 3.3% | 28.2 | -0.6%
Cc1cc(C)nc(SCCN(C)C)n1 | 8.3 | 0.4% | -2.7% | 2.8% | 0.7 | -5.1%
SMILES | Shiga inhibitor | SARS PLpro yeast | AmpC inh detg | AMA1 RON2 block | CHX counter | AmpC inh no detg
CNC(=O)c1cc(C)c(-c2ccccc2)s1 | 34.6 | -36.6% | -2.7% | 7.8% | 45.7* | 0.2%
COc1cc(C)ccc1OCc1cc(C(=O)N2CCN(C)C[C@@H]2c2ccccc2)no1 | 67.0* | 2.3% | 5.7% | -2.1% | 42.3* | 135.9%
CN(C)C1=NCCN1CCCC1CCCC1 | nt | -9.8% | ? | -5.6% | nt | -13.8%
Cc1cc(C)cc(-n2c(C)cc(/C=N/NC(=O)c3cccc([N+](=O)[O-])c3C)c2C)c1 | -14.5 | 7.4% | -1.0% | -4.3% | 3.9 | -6.1%
O=C(Oc1c(Cl)cc(Cl)c2cccnc12)c1cccc([N+](=O)[O-])c1 | -3.2 | -117.9% | 3.5% | 6.3%[2.32 µM] | -1.9 | -16.8%
Cc1cc(C)n(-c2ccc(C(=O)Nc3ccc4c(c3)OCCO4)cc2)n1 | 100.0* | -10.7% | -3.1% | 2.6% | 45.4* | -6.8%
OCCC1CN(Cc2nc3c(s2)CCCC3)CCN1CCc1ccccc1 (centres undefined) | 10.3 | 1.1% | 3.1% | 7.2% | -1.3 | 133.0%
O=C(OCC(=O)N1CCOCC1)c1ccc2ccccc2c1O | nt | 1.6% | 6.0% | 5.4% | nt | 1.9%
CC(C)(C)C(=O)[C@H]1[C@H](c2ccccc2)[C@@]2(N=C(c3ccccc3)OC2=O)C2c3ccccc3C=NN21 (some centres undefined) | 25.6 | -10.2% | ? | -2.6% | 39.8* | -52.0%
CCCc1nnc(NC(=O)CCC(=O)N2CCCCC2)s1 | 14.2 | -8.4% | -4.2% | -5.9% | 10.3 | -11.2%
Cc1cccc(NC(=S)NCc2ccc3c(c2)OCO3)c1 | -14.9 | 21.9% | -17.8% | 16.6%[2.32 µM] | -2.5 | -21.6%
Cc1ccc(Nc2cc(C(=O)NCCCN3CCOCC3)c3ccccc3n2)cc1C | 40.1* | 1.6% | -5.5% | -11.8% | 38.4* | 142.4%
CCC1CN(C(=O)N2CCC(C(=O)NCCOC)CC2)c2ccccc2O1 (centres undefined) | nt | nt | 22.9% | nt | nt | nt
O=C(CCl)Nc1cccc(-c2cnc3ccccc3n2)c1 | 72.4* | ? | 2.9% | -10.4% | 46.2* | -23.6%
Cc1nc2nc(SCC(=O)NC3CCCCC3)nn2c(C)c1Cc1ccccc1Cl | nt | nt | 2.8% | nt | nt | nt
Cc1cc(C(c2ccc(O)cc2)c2cc(C)c(O)cc2C)c(C)cc1O | nt | 3.0% | -11.1% | -6.5% | -2.9 | -26.6%
O=C(c1nc2ccccc2s1)N1CCSCC1 | 134.7* | 1.8% | 0.5% | 11.6% | 29.2* | -14.7%
CCCn1nnc(NC(=O)c2ccc3ccccc3c2)n1 | 142.8* | 3.1% | -3.8% | 3.4% | 44.4* | -32.7%
Cc1ccc(-c2csc(N(CC3CCCO3)C(=O)c3ccco3)n2)cc1 (centres undefined) | 39.9* | -101.4% | ? | -0.9% | 22.7* | 31.7%
COc1ccc(NC2CCCN(C(=O)CCCN3CCCCC3=O)C2)cc1 (centres undefined) | -1.5 | -4.0% | -6.4% | -0.7% | -2.5 | 6.6%
CC(=O)Nc1nc2cc3c(cc2s1)OCCO3 | 29.2* | 5.0% | ? | 5.8% | 44.2* | -23.9%
CCOc1cc(/C=N\Nc2nc(Nc3ccccc3)nc(N3CCOCC3)n2)ccc1OC(=O)c1ccco1 | 8.9 | 7.3% | -5.8% | 29.5% | 19.5* | 10.9%
Cc1ccc2nc(Nc3nc(CSc4nnc(C)s4)cc(=O)[nH]3)nc(C)c2c1 | 24.7 | 0.0% | 3.9% | 13.5% | -2.7 | -4.7%
Cc1ccc(N2Cc3ccccc3C2=S)cc1 | 81.8* | 0.0% | 1.0% | 2.2% | 36.9* | -17.1%
O=c1cc(-c2ccccc2)nc(SCc2nc(-c3ccc(C(F)(F)F)cc3)no2)[nH]1 | nt | nt | 12.4% | nt | nt | nt
O=C(NC1CCCC1)c1cc2cc(Br)ccc2o1 | 92.5* | 0.2% | -15.0% | 16.2% | 51.3* | -33.3%
COc1ccccc1N1CCN(C(=O)c2cc(-c3ccc(Cl)cc3)on2)CC1 | 3.7 | 9.2% | ? | 33.6% | 18.5 | 0.6%
CC1CCN(C(=O)Cn2cnc3c(cnn3C(C)(C)C)c2=O)CC1 | 92.7* | 0.9% | -13.3% | 1.5% | 55.8* | 4.0%
Cc1ccc2nc(NC(=O)CCCc3nc4ccccc4s3)sc2c1 | 116.7 | -1.5% | -3.6% | -10.0% | 41.8* | -4.6%

Source: PubChem
